Compounds with a hit are over-represented: about 11% of the library has one in this group of screens.
Luciferase inh: Firefly luciferase inhibition profiling of diverse chemical library using quantitative high-throughput screening; purified P. pyralis luciferase, luminescence, biochemical; 76,000 compounds, 2.5% hits; Potency, µM (series often up to 115 µM), usual class: inhibitors; also: nearly all actives have a fitted effect of over 65% in size
Target sequence (P08659 whole entry, looked up): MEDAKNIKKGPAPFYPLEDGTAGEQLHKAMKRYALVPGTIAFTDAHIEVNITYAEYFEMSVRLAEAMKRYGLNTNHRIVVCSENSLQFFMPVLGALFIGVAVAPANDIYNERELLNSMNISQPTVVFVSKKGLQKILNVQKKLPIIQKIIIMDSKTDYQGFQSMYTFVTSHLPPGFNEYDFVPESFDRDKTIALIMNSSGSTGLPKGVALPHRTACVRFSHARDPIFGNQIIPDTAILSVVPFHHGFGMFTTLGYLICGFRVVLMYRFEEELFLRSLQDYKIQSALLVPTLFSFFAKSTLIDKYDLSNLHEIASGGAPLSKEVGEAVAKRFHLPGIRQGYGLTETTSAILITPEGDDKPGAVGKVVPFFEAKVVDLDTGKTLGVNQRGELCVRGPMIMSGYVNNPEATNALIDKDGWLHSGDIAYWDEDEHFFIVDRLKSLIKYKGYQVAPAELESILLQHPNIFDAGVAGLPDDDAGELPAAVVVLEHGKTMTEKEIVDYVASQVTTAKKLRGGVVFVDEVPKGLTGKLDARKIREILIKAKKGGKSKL
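Biochemical qHTS: compound (6-point titration) added to 10uM D-luciferin plus 10uM ATP in Tris acetate pH 7.5 buffer with Mg, Tween-20 and BSA, then purified enzyme at 10nM; light output imaged.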
HEK293 tox: Cytotoxic Profiling in HEK 293 Cell Line of Diverse Libraries Using Quantitative High-Throughput Screening | HEK 293 viability, ATP luminescence (CellTiter-Glo), 48-72 h | Potency, µM (titrated, usually from 115 µM), without a hit: at the top dose activity change, negative = cytotoxicity, actives largely listed as inhibitors | 94,000 compounds, 6.6% hits; also: nearly all actives have a fitted effect of over 60% in size
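Viability of HEK 293 cells, plated at 250 cells/well, was judged by cellular ATP after compound treatment for 48 or 72 hr. Luminescence was imaged 10 min after CellTiter-Glo addition at room temperature.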
hNpr1 antagonist: Natriuretic polypeptide receptor (hNpr1) antagonism - Primary qHTS; Atrial natriuretic peptide receptor 1 (Homo sapiens), P16066; HEK293 hNpr1 GloSensor cGMP, ANP-stimulated luminescence; Potency, µM (highest dose often 46.3 µM), for inactives: top-dose activity change, negative = inhibition, usual class: inhibitors; 76,000 compounds, 1.6% hits; AID 1347048, 2019; calls by dose curve; also: nearly all actives have a fitted effect of over 60% in size
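HEK293 cells stably expressing human Npr1 and cGMP GloSensor pGS-40F, loaded 2 h with 2% GloSensor reagent, given compound 30 min at room temperature. Luminescence read before and 20 min after 0.1 nM hNppA.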
NIH3T3 tox: Cytotoxic Profiling in NIH 3T3 Cell Line of Diverse Libraries Using Quantitative High-Throughput Screening; NIH 3T3 viability, CellTiter-Glo ATP luminescence, 48-72 h; Potency, µM (titrated, usually from 96.7 µM), without a hit: top-dose activity change, negative = cytotoxicity, actives largely listed as inhibitors; 94,000 compounds, 4.3% hits; AID 1345082, 2018; also: nearly all actives have a fitted effect of over 55% in size
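NIH 3T3 cells at 400 cells/well received 23 nL of compound by pintool and were incubated 48 or 72 h at 37 °C. Viability was read as ATP-coupled CellTiter-Glo luminescence.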
The depositor's hits bear a star; i = inactive; ? = inconclusive; / = not tested or not shown; [ ] = remark or other dose. Unless noted, calls follow the shape of the dose curve; as a rule, active = well fitted curve in the direction sought with a large enough effect; inconclusive = small, poorly fitted or top-dose-only effect, or another doubt; inactive = no such curve, though single readings can be large; an effect the other way counts as inactive or inconclusive. % is scaled to controls: 0 for no effect and ±100 for the full control effect; potency is read from the fitted curve at half-maximal effect.

SMILES	Luciferase inh	HEK293 tox	hNpr1 antagonist	NIH3T3 tox
Cn1c(=O)c2c(ncn2CC(=O)N2CCC(CCOc3ccc(F)cc3)C2)n(C)c1=O (centres undefined)	i	89µM*	-30%	-24%
COc1ccc(-n2c(=O)c3c(n2Cc2ccccc2)CN(C(C)=O)CC3)cc1	i	3%[172 µM]	5%[70.6 µM]	?
CSc1ccc(-c2cccc(CN3CCC(NC(=O)c4ccc(C)cc4)CC3)c2)cc1	/	-3%	/	-9%
COc1ccc(C(CC(=O)NCc2ccccc2)c2c[nH]c3ccccc23)cc1OC (centres undefined)	i	3%	-9%	-12%
O=C(NCc1cccnc1)c1cc(-c2ccccc2F)cc2c1OCCN2Cc1cccnc1	i	?	-22%	?
Cc1ccc(NC(=O)C2CCN(C(=O)c3nnn4c3COC(c3ccc(C)cc3)C4)CC2)cc1 (centres undefined)	?	-2%	-6%	-14%
CCOc1ccccc1C(=O)NC1CCCN(c2cc(-c3ccc(Cl)cc3)[nH]n2)C1 (centres undefined)	?	20µM*	-16%	16µM*
O=C(CNC(=O)c1cccc(-c2ccsc2)c1)NCc1cccs1	/	-29%	/	?
CC1=Nc2cc(C(=O)NCCCN(C)C)ccc2Sc2ccc(Cl)cc21	i	25µM*	-12%	22µM*
O=C1CCN(C(=O)c2ccccc2)CCCC(C(=O)N2CCc3ccccc32)CCN1 (centres undefined)	i	1%	1%	-16%
Cc1ccc(Nc2ccnc(N3CCCC(C(=O)NCC(F)F)C3)n2)cc1 (centres undefined)	/	45µM*	/	40µM*
CC1(c2cccnc2)N(Cc2ccccc2)C(=O)OC12CCN(C(=O)COc1ccccc1)CC2 (centres undefined)	i	-9%	1%	32µM*
CCc1noc(-c2ccn3c(CNC(=O)Cc4ccc(Cl)cc4)nnc3c2)n1	i	-6%	5%	2%
CCn1cc(-c2ccc(C)cc2)cc1C(=O)NC(C)c1ccccn1 (centres undefined)	i	40µM*	-7%	?
COc1ccc(F)cc1-c1cccc(C(=O)NCCN[S+](=O)([O-])CCC(F)(F)F)c1	/	79µM*	/	?
CC(C)c1ccc(CC(=O)N2CCCc3ncc(C(=O)NCCOc4ccccc4)cc32)cc1	?	40µM*	?	?
Cc1cc(=O)n(CC(=O)Nc2c(C)cccc2C)c(N(C)Cc2ccccc2)n1	i	-27%	0%	?
O=C(c1noc(-c2ccc(F)cc2)n1)N1CCN(c2ccccc2)CC1	40µM*	?	-7%	-32%
COC(=O)CNC(=O)c1cn2cc(-c3ccccc3)sc2n1	/	-8%[172 µM]	/	?
COc1ccc(-c2noc([C@@H]3C[C@@H](O)CN3Cc3ccc(CO)o3)n2)cc1	?	-21%[172 µM]	?	-27%[174 µM]
Cc1ccc(OCc2nc(C3CN(C(=O)c4cc(C)nn4C)C3)no2)cc1	40µM*	45µM*	?	-24%
COCc1ncc(C)n1CCNC(=O)c1cc(-c2ccc(C)c(C)c2)n[nH]1	?	?	?	-18%
Cn1c(C(=O)NCCc2ccccn2)nc2nc(-c3ccccc3)c(Cl)cc21	45µM*	?	-22%[70.6 µM]	?
O=C(NCCc1ccc(Cl)cc1)C1CCCN(Cc2cccc(-c3ccsc3)c2)C1 (centres undefined)	/	22µM*	/	14µM*
C[C@H](C(=O)N1Cc2ccccc2CC2(CCN(C)CC2)C1)c1ccccc1	/	?	/	-29%
SMILES	Luciferase inh	HEK293 tox	hNpr1 antagonist	NIH3T3 tox
Cc1ccccc1-c1nccc2c(=O)cc(N(C)C3CCOCC3)oc12	i	-26%[172 µM]	-4%[70.6 µM]	25µM*
O=C(c1ccco1)N1CC(Oc2ccccc2-c2nc(-c3ccccc3)no2)C1	?	25µM*	-21%	32µM*
c1ccc(CCN2CCNc3cc(N4CCN(c5ccccn5)CC4)ncc3C2)cc1	i	50µM*	-4%[70.6 µM]	28µM*
N#CC1CCN(C(=O)CNC(=O)c2cccc(-c3ccsc3)c2)CC1	/	?	/	-14%
Cn1cnc(S(=O)(=O)N2CC[C@@H]3COCCN(Cc4ccccc4)[C@@H]3C2)c1	i	-18%	0%	3%
Cc1nn(-c2ccc(C(F)(F)F)cc2)c(C)c1[C@@H]1C=C[C@@H](NS(=O)(=O)c2cccs2)C1	i	?	-18%	?
Cc1cc(-c2nccc3c(=O)cc(N(C)C)oc23)ccn1	i	-6%[230 µM]	1%[70.6 µM]	?
COc1ccccc1CNC(=O)C1CCCN1c1nccc(Nc2ccccc2F)n1 (centres undefined)	/	40µM*	/	?
COc1cccc(-c2cc(C(=O)NCc3cccc(C(F)(F)F)c3)c3cnn(C)c3n2)c1	/	25µM*	/	?
Cn1ncc2c(C(=O)NCc3ccc(Cl)cc3)cc(-c3ccsc3)nc21	/	35µM*	/	32µM*
Cc1ccc(OCCC2CCN(C(=O)CCc3ccccc3)C2)cc1 (centres undefined)	i	?	-1%	?
Cc1ccc(OCC(=O)NCCC2CCN(C(=O)Nc3ccccc3F)CC2)cc1	i	-1%	-4%	-1%
COc1ccc(Nc2ccc3c(n2)CN(Cc2ccccc2C)C(=O)CO3)cc1	i	89µM*	?	79µM*
CCN(C)C(=O)C(C)N1CCc2onc(C(c3ccccc3)c3ccccc3)c2C1 (centres undefined)	i	?	1%	?
COc1ccc(C(=O)N2CCCC(C(=O)N3CCC(c4nc5ccncc5[nH]4)CC3)C2)cc1 (centres undefined)	/	i	/	-13%
O=C(NC1CCN(Cc2ccc(-c3ccsc3)cc2)C1)c1ccc(Cl)cc1 (centres undefined)	/	-14%	/	-25%
CCOc1ccc(C(=O)Nc2ccc3c(c2)CCC(=O)N3CC(C)C)cc1	i	28µM*	?	?
CC(=O)Nc1ccc(CN2C(=O)OC3(CCN(Cc4ccc(C(C)C)cc4)CC3)C2(C)c2ccccc2)cc1 (centres undefined)	i	?	-2%	35µM*
O=C(NC1CCN(c2ccnc3ccnn23)C1)c1cccc(Br)c1 (centres undefined)	/	?	/	-25%[138 µM]
COc1cccc(-c2ccc(CN3CCCC(NC(=O)c4ccncc4)C3)cc2)c1 (centres undefined)	/	22µM*	/	?
COCCNC(=O)c1nc(-c2c(C)cccc2C)c2ccccn12	i	35µM*	-1%[70.6 µM]	?
c1coc(CN2CC(Oc3ccc(-c4noc(-c5ccncc5)n4)cc3)C2)c1	4µM*	18µM*	11µM*	?
CCn1c(C2CCCN(C(=O)NC(C)C)C2)nn(C)c1=O (centres undefined)	i	3%	1%	-2%
